Source: PubChem BioAssay (several laboratories)
Hits are enriched below; roughly 12% of the tested compounds scored in any of these assays.
ROMK mod – ROMK potassium channel modulators, primary screen, cell-based, thallium flux, MLSMR library. actives 2% (n = 130,000). Tet-inducible ROMK, thallium flux fluorescence; actives lie on both sides. B-score at 10 µM. AID 1918, 2009. ATP-sensitive inward rectifier potassium channel 1 (Homo sapiens), P48048;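 active = signal ratio slope over the read window, or its plate-corrected B-score, at least 3 SD from the plate mean, either direction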;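 also: B-score of the F/F0 ratio slope over 7 to 12 s after thallium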
Target sequence (P48048 whole entry, looked up): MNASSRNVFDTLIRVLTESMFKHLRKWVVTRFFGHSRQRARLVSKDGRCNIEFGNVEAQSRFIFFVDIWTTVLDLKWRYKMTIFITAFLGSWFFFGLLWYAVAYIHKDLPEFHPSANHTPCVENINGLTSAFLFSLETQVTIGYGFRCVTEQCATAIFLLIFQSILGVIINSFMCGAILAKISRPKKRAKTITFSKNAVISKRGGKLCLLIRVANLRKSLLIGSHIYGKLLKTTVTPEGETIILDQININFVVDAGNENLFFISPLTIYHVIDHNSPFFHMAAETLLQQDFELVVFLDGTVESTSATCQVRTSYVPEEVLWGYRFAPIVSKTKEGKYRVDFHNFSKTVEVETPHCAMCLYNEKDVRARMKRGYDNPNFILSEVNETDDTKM
WT yeast gro inh – growth inhibition of WT strain, primary screen, mitochondrial fusion inhibitor project, WT and mutant strains, chemical genetic. actives 2.1% (n = 190,000). mitochondrial fusion phenotypic screen. inhibition, % at 10 µM; in the data active = inhibition above about 58%; tested in S. cerevisiae
Calpain2 inh – inhibitors of pig calpain II, primary screen, biochemical, fluorogenic peptide substrate, 1536-well; purified calpain II, 30 min; inhibition, % at 16 µM; actives 0.37% (n = 220,000);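 active = inhibition above about 50%, limit read from the data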
L major viab – Leishmania major promastigote growth inhibition, primary screen; AID 1063, 2008; inhibition, % at 10 µM; actives 9% (n = 200,000); Leishmania major promastigotes, resazurin fluorescence viability; in the data active = inhibition above about 50%;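 also: promastigotes grown with compound for 44 hours at 28 °C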
KCC2 mod – KCC2 cotransporter modulators, thallium flux, primary screen, cell-based, HEK293 KCC2, FluoZin-2 fluorescence, MLSMR; AID 1456, 2008; B-score of Tl+ flux slope (higher = more flux/activation; lower = inhibition) at 10 µM; KCC2 cells, thallium flux FluoZin-2 fluorescence; Solute carrier family 12 member 5 (Homo sapiens), Q9H2X9; actives 2.2% (n = 190,000);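 active = thallium flux slope and its plate-corrected score both differing from the plate sample mean at a set confidence after two filtering rounds, in either direction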;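 also: slope of fluorescence scaled to starting intensity during 10 to 20 s after thallium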
Of the large screens only hits and unclear results are named; the others gave an inactive call.

Cn1c(SCC(=O)N/N=C/c2ccc([N+](=O)[O-])s2)nnc1-c1ccc(Cl)cc1	L major viab 100
C=CCNC(=O)c1ccccc1NC(=O)COc1ccccc1	none
COc1ccc(N(C)S(=O)(=O)c2cccc(C(=O)Nc3cc(OC)ccc3OC)c2)cc1	L major viab 82
CO/N=C(\c1nonc1N)N1CCN(c2ccc([N+](=O)[O-])cc2Cl)CC1	none
CCOC(=O)NC(Nc1ccc(C)cn1)(C(F)(F)F)C(F)(F)F	none
CC(=O)NCCNC(=O)c1ccc(Sc2ccccc2)c([N+](=O)[O-])c1	none
CC(C)C1Cc2c(sc3[nH]c(=S)n(Cc4ccccc4)c(=O)c23)CO1 (stereo not given)	ROMK mod 9.3, WT yeast gro inh 61, KCC2 mod 19
COc1ccc(C2CC(c3ccc(F)cc3)n3nc(NS(C)(=O)=O)nc3N2)cc1 (stereo not given)	none (no result: ROMK mod, WT yeast gro inh, L major viab)
CC(=O)N1CCc2cc(Br)cc(S(=O)(=O)N3CCc4ccccc43)c21	none
Cn1cc(Br)c(C(=O)NN2C(=O)C3C(C2=O)C2C=CC3C23CC3)n1 (stereo not given)	none
CS(=O)(=O)Cc1nc2ccccc2oc1=O	L major viab 100 (no result: ROMK mod)
N#Cc1c(-c2cccnc2)c2c([nH]c1=S)CCCC2	WT yeast gro inh 91 (no result: ROMK mod, KCC2 mod)
Cc1nnc(SCC(=O)Nc2ccc(N(C)C)cc2)n(N)c1=O	none
Cc1ccc(/C=N/NC(=O)NC23CC4CC(CC(C4)C2)C3)o1	none (no result: ROMK mod, WT yeast gro inh, Calpain2 inh, L major viab)
CC(C)(C)c1ccc(OCC(=O)NCCN2CCCC2)cc1	L major viab 80 (no result: ROMK mod, WT yeast gro inh)
COC(=O)c1ccc(N2C(=O)C3CC(C)=C(C)CC3C2=O)cc1 (stereo not given)	Calpain2 inh 59 (no result: ROMK mod, KCC2 mod)
CCc1ccc2nc(NC(=O)c3cc(C)on3)sc2c1	KCC2 mod 42 (no result: ROMK mod)
COc1cc(CN(C2CCCCC2)S(=O)(=O)c2ccc(S(=O)(=O)N(C)C3CCCCC3)cc2)cc(OC)c1OC	L major viab 93
CCCCNC(=S)Nc1cc([N+](=O)[O-])ccc1C	L major viab 74.2
CC1=C(C(=O)N(C)C)C(c2ccc(N3CCOCC3)cc2)NC(=O)N1 (stereo not given)	none
CCN1CCN(C(=O)C2(NC(=O)Nc3ccccc3Cl)CCCCC2)CC1	L major viab 55 (no result: ROMK mod)
Cc1cc(C)n(CC(=O)N/N=C/c2ccc([N+](=O)[O-])s2)n1	L major viab 99
CC(C)c1ccc(C2C3=C(CC(C)(C)CC3=O)NC3=C2C(=O)c2ccccc23)cc1 (stereo not given)	L major viab 88.8 (no result: ROMK mod)
CC(C)CCNC(=O)[C@H](CC(C)C)NC(=O)[C@H]1O[C@@H]1C(=O)O	Calpain2 inh 100 (no result: ROMK mod)
O=C(CSc1nc2ncc(Br)cc2[nH]1)c1cccc([N+](=O)[O-])c1	L major viab 54
Cc1ccc(CNC(=O)c2ccccc2-n2cnnn2)cc1	none (no result: ROMK mod, WT yeast gro inh, L major viab)
COc1cc(C2C(C#N)=C(N)N(Nc3ccccc3)C3=C2C(=O)CC(C)(C)C3)ccc1OCc1cccc(F)c1 (stereo not given)	L major viab 56.4 (no result: ROMK mod)
Cc1cccc2c1NC(=O)/C2=C\C(=O)c1cccs1	L major viab 100 (no result: KCC2 mod)
COc1cccc(CN2CCC(C(=O)N3CCN(c4ccccc4F)CC3)CC2)c1	L major viab 89.1
COc1ccc(N2C(=O)C3C4c5ccccc5C(C=Nc5ccc(C)cc5C)(c5ccccc54)C3C2=O)cc1 (stereo not given)	none (no result: WT yeast gro inh, Calpain2 inh, KCC2 mod)
S=C(Nc1ccc(Cl)cc1)Nc1cccc2cnccc12	WT yeast gro inh 62
CC(Oc1ccc(Cl)cc1Cl)C(=O)NC(=S)N1CCc2ccccc21 (stereo not given)	KCC2 mod 44 (no result: ROMK mod)
C[C@@H](C(=O)N[C@@H](Cc1ccccc1)C(=O)O)n1nnc2ccccc2c1=O	none (no result: ROMK mod, WT yeast gro inh, L major viab)
O=C(N/N=C\c1ccc(Cl)cc1Cl)c1sccc1-n1cccc1	L major viab 100 (no result: ROMK mod, KCC2 mod)
O=C(Nc1nnc(C2CC2)s1)C1Cc2ccccc2CN1S(=O)(=O)c1ccccc1F (stereo not given)	L major viab 100 (no result: ROMK mod)
Cc1ccc(/C=N\NC(=O)C2CN(S(=O)(=O)c3ccccc3)CCN2S(=O)(=O)c2ccccc2)cc1 (stereo not given)	none (no result: ROMK mod)
O=S(=O)(c1ccc(Cl)cc1)N1CCN(S(=O)(=O)N2CCCCCC2)CC1	none
COc1ccc(NC(=O)c2cccnc2N2CCOCC2)cc1	none
O=C(Nc1ccc(Oc2ccccc2)cc1)C1CCCN(c2ncccn2)C1 (stereo not given)	none (no result: ROMK mod)
